ChEMBL document CHEMBL3988442, “University of Dundee, Small-Polar-MMV Screening Library” (2021)
Several values for one entry are separate records, joined by “and”; a condition that tells them apart may be missing. Equal values may be shown once. The whole screen tested about 38,000 compounds, of which about 1,200 (3.2%) showed an effect of 50% or more. The median lay at about -58%. The sample holds strong results, similar compounds and a random draw of the others, so the mix is not that of the screen.

Tested on: Plasmodium falciparum
Assay: Calibr Malaria Delayed Death Assay SOP
Format: functional, organism-based
Set-up: scale not given: in the data most compounds retested in dose-response had high values
Details: concentration 4.99e-06 (unit not given; other assays of the set use mol/L)

| Structure (SMILES) | Percent Effect | Percent Effect (4.99 µM) |
| --- | --- | --- |
| CCc1noc(C(C)N(C)CC(=O)Nc2cccc(C)c2C)n1 (stereo not drawn) | -134.7% | – |
| CN(C)[C@@H]1CCN(S(=O)(=O)C2CC2)[C@H]1Cc1ccccc1.O=C(O)C(F)(F)F | 63.58% | – |
| CC(NCCN1CCC(N(C)C)CC1)c1ccc(Cl)s1 (stereo not drawn) | 74.67% | – |
| O=C(c1cc(Cl)ccc1OC1CCN(C2CCCC2)CC1)N1CC(O)C1 | -105.7% | – |
| Cc1nnc2ccc(OCCNS(=O)(=O)c3cccs3)nn12 | -74.14% | – |
| O=C(c1cn[nH]c1)N1CCC2(CCCN(Cc3ccc(F)c(F)c3)C2)C1 (stereo not drawn) | -30.22% | – |
| COc1ccccc1C(=O)Nc1nc2c(s1)CN(S(=O)(=O)C1CC1)CC2 | -86.55% | – |
| CCCNc1ccc(C(=O)NCCc2ccc(Cl)cc2)cn1 | -35.94% | – |
| CCc1[nH]c2c(CNc3cncc(C(=O)OC)n3)cc(C)cc2c1C | -28.2% | – |
| Cc1cc(F)ccc1N1CCCC(NC(=O)CCCn2ccnc2)C1 (stereo not drawn) | -46.83% | – |
| Cc1cccc(CCC(=O)Nc2ccnn2C2CCS(=O)(=O)C2)c1 (stereo not drawn) | -75.57% | – |
| CCC(=O)Nc1cccc(OCC(=O)N(C)CCCC2CCCO2)c1 (stereo not drawn) | -128% | – |
| Cc1nc2ccccc2n1Cc1cc(C(=O)N(C)C2CCOC2)n[nH]1 (stereo not drawn) | -89.66% | – |
| O=C(O)C(F)(F)F.c1ccc(CN2CCC3(CC2)CC(Nc2nccs2)CO3)nc1 (stereo not drawn) | 73.68% | – |
| CC[C@H]1CN2CC[C@H]1C[C@@H]2CNCc1ccc(OC(F)(F)F)cc1 | 85.66% | – |
| Cc1nc(C2CCNCC2)cc(N(C)CCc2cn[nH]c2)n1 | -114.3% | – |
| COCCn1cc(CC(=O)Nc2nc[nH]n2)c2ccccc21 | -106.6% | – |
| CCCC(NC(=O)c1ccc(C)cc1C)c1nnn[nH]1 (stereo not drawn) | -70.8% | – |
| CCN1CCCC1CN(CCN(C)C)S(=O)(=O)c1cccc(C#N)c1 (stereo not drawn) | 58.76% | – |
| Cc1nccn1Cc1nnc(C2CCCN(Cc3ccncc3)C2)n1C (stereo not drawn) | -18.97% | – |
| Cc1cc(N2CCCC3(CN(C)C(=O)O3)C2)c2cc3c(cc2n1)OCO3 (stereo not drawn) | -65% | – |
| CS(=O)(=O)N1CCCC(Cc2cncc(Br)c2)CC1 (stereo not drawn) | -9.475% | – |

| Structure (SMILES) | Percent Effect | Percent Effect (4.99 µM) |
| --- | --- | --- |
| CC(=O)N1CCCN(CCn2nc3ccccn3c2=O)CC1 | -130.1% | – |
| CCn1cc(S(=O)(=O)N2CCCC2c2ccc(C)o2)cn1 (stereo not drawn) | -154.6% | – |
| CC(CNC(=O)c1ccco1)N1CCc2sccc2C1 (stereo not drawn) | -89.83% | – |
| Cc1cc(C)c2nc(CN3CCCC(c4cc[nH]n4)C3)cc(O)c2c1 (stereo not drawn) | 52.56% | – |
| CCn1cnnc1CNC(=O)NC(C)c1ccc(Cl)s1 (stereo not drawn) | -29.19% | – |
| O=C(c1ccnn1-c1ccc2ccccn12)N1CCOCC1 | -129.8% | – |
| O=C(c1cccc2ncccc12)N1CCC(Nc2cccnn2)CC1 | -119.6% | – |
| Cc1ccccc1C(Nc1ncnc2c1CCNC2)c1ccccc1 (stereo not drawn) | 22.99% | – |
| CC(C)CC(=O)N1CCC2(CC1)OC(C(N)=O)Cn1ccnc12.O=C(O)C(F)(F)F (stereo not drawn) | -41.43% | – |
| Cc1cnc2c(S(=O)(=O)NCC3CC3)cccc2c1 | -114.6% | – |
| CN(C)CCn1ccnc1C1CCCN(c2ncc(Cl)cc2F)C1 (stereo not drawn) | 35.69% | – |
| CCOCC1c2c(ncn2C)CCN1C(=O)c1cnc(C)cn1.O=C(O)C(F)(F)F (stereo not drawn) | -51.51% | – |
| CN(C)c1nc2c(c(NCc3cc(O)ncn3)n1)CCCC2 | 89.31% | – |
| c1ccc2[nH]c(C3CCN(Cc4nnc(C5CC5)o4)CC3)cc2c1 | -66.02% | – |
| Cn1cccc1C(=O)N1CCc2onc(Cn3cccn3)c2C1 | -37.04% | – |
| CCc1ncc(CN2CCC(CCc3ccccc3)CC2)cn1 | 5.724% | – |
| Cc1cccc(CN2CCc3ncnc(N4CCN(C)CC4)c3CC2)n1.O=C(O)C(F)(F)F.O=C(O)C(F)(F)F | -236.1% | – |
| O=C(CSc1ccc2c(c1)OCCO2)NS(=O)(=O)c1ccccc1Br | -14.98% | – |
| Cc1nccn1-c1ccc(C(C)NCCc2ccccn2)cc1 (stereo not drawn) | 9.885% | – |
| Cn1cc(N2CCC3(CCCN(C(=O)c4ccnn4C)C3)C2=O)cn1 (stereo not drawn) | -100.5% | – |
| Cn1nc2c(cc1=O)CN(c1nc3ccccc3s1)CC2 | -163.5% | – |
| O=C(CCc1ccco1)N1CCC(Oc2ccccc2)(C(=O)O)CC1 | -48.84% | – |

| Structure (SMILES) | Percent Effect | Percent Effect (4.99 µM) |
| --- | --- | --- |
| O=C1CC(c2ccccc2)c2cnn(C3CCCC3)c2N1 (stereo not drawn) | -174.4% | – |
| Cc1ccc2cccc(S(=O)(=O)N(C)CC3CCN(C)CC3)c2n1 | 56.89% | – |
| COCCN1Cc2ccccc2C2(CCN(C(=O)c3ccno3)CC2)C1 | -21.64% | – |
| Cc1ccc(CN2CC[C@H]3[C@H](CC(Cn4cccn4)N3C)C2)s1.O=C(O)C(F)(F)F.O=C(O)C(F)(F)F.O=C(O)C(F)(F)F (stereo partly drawn) | 62.61% | – |
| Cc1ccc([C@]2(O)CC[C@H]3CN(Cc4cccc(F)c4F)C[C@H]32)nc1.O=C(O)CC(O)(CC(=O)O)C(=O)O | 43.22% | – |
| COc1ccc(CC(C)(O)CNC(=O)c2cccs2)cc1 (stereo not drawn) | 88.99% | – |
| Clc1ccc2c(c1)C=C(CNC1CCc3ncnn3C1)CO2 (stereo not drawn) | -63.09% | – |
| CCC(=O)N1CCC2(COCc3cnc(N4CCOCC4)nc32)C1 (stereo not drawn) | -52.14% | – |
| Cc1nn(C)c(Cl)c1C1CCCN1C(=O)c1ccnn1C (stereo not drawn) | -125.5% | – |
| Cc1ccc(CN2CCC3(CCN(Cc4ccncc4)CC3)CC2)cc1 | 77.61% | – |
| CC(NCC1CCN(CCO)CC1)c1ccc(C(F)(F)F)cc1 (stereo not drawn) | 88.54% | – |
| CC(C)Cc1cc(NC(=O)c2cc(Cl)c[nH]2)n(C)n1 | 10.73% | – |
| CN1CCCC(CNC(=O)CN(C)S(=O)(=O)c2cccnc2)C1 (stereo not drawn) | -82.06% | – |
| CCN1CCN(C2CCN(CCOc3ccc(F)cc3)CC2)C1=O | -7.395% | – |
| Cc1cccc(Nc2nccnc2C2CCCN(CC(=O)N(C)C)C2)n1 (stereo not drawn) | -114.3% | – |
| O=c1ccc2c(n1CC1CC1)CCN(c1ncccn1)CC2 | 5.282% | – |
| CNc1cc(C)nc(NCc2cc(C)cc3c(C)c(C)[nH]c23)n1 | 91.83% | – |
| Cc1ccc(CNC(c2cccc(F)c2)c2nccn2C)o1.Cl (stereo not drawn) | 35.29% | – |
| CC1CC(NS(=O)(=O)c2ccc(C(F)(F)F)nc2)C1 (stereo not drawn) | -159.1% | – |
| Cc1nnc(NCC2(c3ccccc3)CCOCC2)c(C#N)c1C | 3.02% | – |
| Cc1nn(C)c2c(N3CCC(C)CC3)nc(C3CC3)nc12 | -7.534% | – |
| Cn1nc(C(=O)NC2(c3ccc(Cl)cc3)CCCC2)ccc1=O | 37.39% | – |

| Structure (SMILES) | Percent Effect | Percent Effect (4.99 µM) |
| --- | --- | --- |
| COCCC1CCCCN1C(=O)c1coc(COc2ccccc2F)n1 (stereo not drawn) | – | -24.51% and -14.95% |
| CN(Cc1ncc(-c2ccccc2)o1)CC1CCCN1c1cccnn1 (stereo not drawn) | -41.68% | – |
| O=C1N(Cc2cccc(F)c2F)CCCC1(O)CN1CCCOCC1 (stereo not drawn) | 40.89% | – |
| Cl.N#Cc1ccc(CNCC2(c3ccccc3)CCOCC2)cc1 | 82.55% | – |
| CC(=O)NCCCNCc1ccc(Cl)c2cccnc12 | -40.58% | – |
| Cc1cc(C)c(-n2cccn2)c(CN2CCOCC(CN(C)C)C2)c1 (stereo not drawn) | 34.59% | – |
| CCOCC1CC2(CCN(C(=O)c3ccc4ccccc4n3)CC2)CO1.O=C(O)C(F)(F)F (stereo not drawn) | 2.806% | – |
| Cn1ccnc1CN1CC2(CCN(Cc3ccncc3)C2)C1 | -45.53% | – |
| CCCNC(=O)NC(=O)CNC(C)(C)c1ccc2c(c1)OCO2 | -45.43% | – |
| COCCN1CCC2(CC1)CC(N1CCOCC1)c1cc(C)ccc12.O=C(O)C(F)(F)F.O=C(O)C(F)(F)F (stereo not drawn) | -78.91% | – |
| Cc1ccc(CNCC2CCCN2c2cccnn2)s1 (stereo not drawn) | 44% | – |
| CCOCC(=O)Nc1cccnc1-n1ccnc1C | -153.7% | – |
| Cn1c(CN2CCOCC2)cc(=O)c(O)c1CN1CCCC1 | -211.8% | – |
| O=C(O)C(F)(F)F.O=C(O)C(F)(F)F.O=C(O)C(F)(F)F.OCCN1CCC2(CC1)CC(NCc1ccccn1)c1ccccc1O2 (stereo not drawn) | 70.8% | – |
| Cc1ccnc(OC[C@]23COC[C@H]2CN(C(=O)C2=CCCCC2)C3)n1 | -29.48% | – |
| Cc1ccsc1CNCCCOc1ccccn1 | 53.78% | – |
| Cc1ccc(CN2Cc3nccn3CC(CN(C)C)C2)s1.O=C(O)C(F)(F)F.O=C(O)C(F)(F)F (stereo not drawn) | -55.03% | – |
| Fc1cccc(OC2CCN(CCn3cc4ccccc4n3)CC2)c1 | -79.08% | – |
| CC(C)Oc1cccc(CN2CCC(C(C)N3CCOCC3)CC2)c1 (stereo not drawn) | 55.35% | – |
| CCN(C(=O)CN1CCCC1c1ccc(F)cc1)c1ccccc1C (stereo not drawn) | -25.99% | – |
| COCCN1CCc2nc(SCc3ccc(F)cc3)[nH]c(=O)c2C1 | -62.28% | – |
| Cc1n[nH]cc1CNCc1ccnc(OCC(F)(F)F)c1.Cl | -70.94% | – |

| Structure (SMILES) | Percent Effect | Percent Effect (4.99 µM) |
| --- | --- | --- |
| Cc1ccc(N2N=C(C(=O)O)S(=O)(=O)c3cccnc32)cc1 | -91.48% | – |
| Cc1nc(CN2CCC(N(C)Cc3noc(C4CC4)n3)C2)oc1C (stereo not drawn) | -157.8% | – |
| CCN1CCN(c2ccc(F)cc2C(C)NCc2noc(C)n2)CC1 (stereo not drawn) | 52.85% | – |
| c1ccc2c(c1)COC1(CCCC1)N2 | -67.59% | – |
| O=C(NCCCNC(=O)c1ccccc1)Nc1ccc(F)cc1F | -135.1% | – |
| O=C(NCCn1cccc1)c1c(O)cc(F)cc1F | -181.2% | – |
| CCC(NC(=O)CNCC(F)(F)F)c1cc(F)ccc1F (stereo not drawn) | -157% | – |
| O=C(O)C(F)(F)F.O=C(O)C(F)(F)F.O=C(O)CN1CCC(F)(F)C2(CCN(c3ccccn3)C2)C1 (stereo not drawn) | -82.81% | – |
| Cc1oc(-c2cc(F)cc(F)c2)nc1CN1C[C@@H](C)NC[C@@H]1C | 59.48% | – |
| Nc1ncc(C(=O)N2CCN(c3nccs3)CC2)cc1Cl | -61.47% | – |
| CCCn1cc(NC(=O)c2ccncc2)ccc1=O | -98.41% | – |
| CN1C(Cn2cccn2)C[C@@H]2CN(Cc3cccnc3)CC[C@@H]21.O=C(O)C(F)(F)F.O=C(O)C(F)(F)F.O=C(O)C(F)(F)F.O=C(O)C(F)(F)F (stereo partly drawn) | 11.1% | – |
| CN(CCC(N)=O)Cc1cc(Br)cs1 | -77.34% | – |
| Fc1cccc(C(NCc2ncc[nH]2)c2ccccn2)c1 (stereo not drawn) | 91.42% | – |
| NC(=O)NC(=O)CCN1CCCC1c1cccc2c1OCCO2 (stereo not drawn) | 22.71% | – |
| COc1cc(F)ccc1N1CCN(Cc2nnc(C3CC3)o2)CC1 | -5.241% | – |
| Cc1ccsc1CN(C)Cc1ncccc1C(=O)O | -86.93% | – |
| CN(C)C(=O)CN1C[C@@H]2CC[C@H](C1)N(C/C=C/c1ccc(F)cc1)C2 | 41.87% | – |
| O=C(CO)N1CCC2(CC1)CC(=O)N(Cc1cc(F)cc(F)c1)C2 | -76.75% | – |
| COCC1CC2(CCN(Cc3ccc(C)o3)CC2)CN1C(C)C.O=C(O)C(F)(F)F.O=C(O)C(F)(F)F (stereo not drawn) | 34.42% | – |
